Our source for the INHIBITION values is ChEMBL document CHEMBL4513216, “Probing the Open Global Health Chemical Diversity Library for Multistage-Active Starting Points for Next-Generation Antimalarials” (ACS Infect Dis, 2020).

Molecules are shown by their SMILES. About 8,600 (12%) of roughly 69,000 compounds showed an effect of 50% or more. Shown is part of a subset that was picked to be rich in strong results.

For this test, the system named is Plasmodium berghei. As to the kind of experiment: Screen against P. berghei liver stage (PbLuc), transformed with Luciferase, at 10uM. The format is functional, HepG2. As to conditions: tested at 10 uM.
Turning to `c1ccc(CN2CCO[C@H]3[C@H](OCCN4CCCC4)CC[C@@H]32)nc1`, the INHIBITION was 26.8%. In the case of `Cn1ncc(N2CCOC(CCNC(=O)CO)C2)cc1=O` (stereo not drawn), the INHIBITION is reported as 25.8%. Turning to `Cc1cc(CN(CCO)c2ccccc2)on1`, the INHIBITION is 45.5%. For the compound `Cc1cnn(CCNCC(=O)N2CCN(c3ncccn3)CC2)c1`, the INHIBITION turned out to be 25.1%. Turning to `O=C([C@H]1CCS(=O)(=O)[C@@H]2CN(Cc3ccc(F)cc3)C[C@H]12)N1CCCC1`, the INHIBITION is reported as 12.7%. Take `CC(=O)N1CC(=O)N(c2ccsc2)CC12CCN(Cc1ccccn1)C2` (stereo not drawn): the INHIBITION is -2.17%.

For the compound `O=C(c1ccc(COc2ccc(Cl)cc2)o1)N1N=CCC1(O)C(F)(F)F` (stereo not drawn), the INHIBITION is reported as 89.3%.

For the compound `O=C1CC2(CCN(Cc3cccnc3)C2)CN1c1ccc2c(c1)OCO2` (stereo not drawn), the INHIBITION stood at 22.9%. As for `Cc1cc(C[C@@H]2COC[C@H]2NCc2ccc(C(F)(F)F)cc2)on1`, the figure is 31.6%; as for `COc1cccc(OCC2CCCN(C(=O)CCn3ccnc3)C2)c1` (stereo not drawn), 82.2%. As for `O=C(NCC1CC1)[C@@H]1CCO[C@@H]2CCN(c3ncccn3)C[C@@H]21`, the figure is 44.2%; as for `COc1cc(CNCC(O)c2ccc(F)c(F)c2)cc2c1OCO2` (stereo not drawn), 24%; as for `Cc1ccc(S(=O)(=O)N2C[C@H]3C[C@H](NC(=O)c4ccnn4C)[C@H]3C2)cc1`, 77.9%. For `O=C(NCCN1CCOCC1)c1nc(-c2ccc3[nH]ccc3c2)no1`, the INHIBITION was -50.8%. As for `C=Cn1cc(CN2CCN(CC3(c4ccccc4)CC3)CC2)c(C)n1`, the INHIBITION is 26.57%. Take `c1ccc(COC[C@H]2CC[C@H]3[C@H](CCN3c3ncccn3)O2)nc1`: the INHIBITION was 26.4%.

Regarding `CSCc1noc(CNC(=O)[C@H]2CNC[C@@H](C(=O)N3CCCC3)C2)n1`, the INHIBITION was 38.5%. Turning to `O=C(NC1CC1)C1CCCN(c2cc(-n3cncn3)ncn2)C1` (stereo not drawn), the INHIBITION is on record as 40.4%. On to `CCn1nc(C)c2nc(C(C)C)nc(NCCCO)c21`, for which the INHIBITION is given as -9.48%. Consider `CN(c1ccncn1)C1CC2(CCN(C(=O)c3cccn3C)C2)C1` (stereo not drawn), for which the INHIBITION was determined as 15.9%. The same measure for `CCNC(=O)[C@@H]1C[C@@H](N)CN1Cc1ccc(Sc2ccc(C)cc2)o1`: 77.7%; for `Cc1nc2n(n1)CC(Nc1cc(C(F)(F)F)nc3ncnn13)CC2` (stereo not drawn): -29.2%.

As to `COc1ccc(NC(=O)C(C)(C)C)cc1OCc1cccnc1`, the INHIBITION stood at 43.4%.

Take `Cc1cccc(CN2CCC3(CC2)NC(=O)C[C@H]3c2cnn(C)c2)n1`: the INHIBITION is listed as 1.61%.

As to `CC(c1ccc(Cl)cc1)N1CCN(CCNS(C)(=O)=O)CC1` (stereo not drawn), the INHIBITION is 53.5%. Regarding `CC(C)NC(=O)N1CCCC(Cn2cc(-c3ccc(F)cc3)nn2)C1` (stereo not drawn), the INHIBITION is recorded as 38.5%.

For the compound `CC(=O)N(C)c1nc(CN2CCCC2Cn2nc(C)cc2C)cs1` (stereo not drawn), the INHIBITION is recorded as -14.7%. As to `c1cc(CNc2ncc(-c3cnccn3)c([C@@H]3CCCO3)n2)ccn1`, the INHIBITION stood at 5.34%. Turning to `CCN1CCN(C(=O)c2cccn2Cc2ccccc2)CC1`, the INHIBITION amounted to -4.94%. The same measure for `CC(C)Nc1cc(N2CCC(n3cc(C4CCCC4)nn3)CC2)ncn1`: 16.1%; for `Cc1cccc(CNC(=O)CCc2c(C)nc3cc(O)nn3c2C)n1`: 33.3%. As to `Cc1cccc(C(=O)N2C[C@@H]3CC[C@H](Oc4cccc(F)c4)[C@@H]3C2)n1`, the INHIBITION was determined as 25.6%. For the compound `Cc1nc(CNC(=O)CCCc2cccs2)no1`, the INHIBITION is reported as 35.9%. Turning to `CC(C)NC(=O)NCc1nnc2n1C(C(=O)N(C)C)CC2` (stereo not drawn), the INHIBITION worked out at 9.32%.

On to `CNC(=O)c1ccc(CNC(=O)NCCN(C)C2CCCC2)cc1`, for which the INHIBITION was -2.53%. In the case of `CS(=O)(=O)CCSc1nnc(Cc2ccccc2F)o1`, the INHIBITION is 52.6%. Take `CCCn1cc(NC(=O)c2cccnc2O)ccc1=O`: the INHIBITION came out at 58.5%. As for `CCCN1CCCN(C(=O)c2oc(C)nc2C)CC1`, the figure is 2.7%.

In the case of `Cc1nc(C2CCCN(C(=O)COCc3ccccc3)C2)no1` (stereo not drawn), the INHIBITION was determined as 21.5%. As for `CN1CC[C@]2(CN(CC3CCOCC3)C[C@H]2c2ccccc2)C1=O`, the INHIBITION came out at 43.4%.

Consider `FC(F)(F)c1cccc(CN2CCOC[C@H](Oc3cccnc3)C2)c1`, for which the INHIBITION was determined as 63.8%. As for `C=C(C)CN1CCC(NC(=O)Nc2cc(C(N)=O)ccc2OC)CC1`, the figure is 32.5%. The same measure for `CN(CCc1ccccc1)c1cnn(CC2COCCO2)c(=O)c1` (stereo not drawn): -42.8%. With `COc1ccccc1CN1CCC(O)(Cn2ccc3ncccc32)CC1`, the INHIBITION is 14.7%. Turning to `O=S(=O)(c1cn[nH]c1)N1CCC(O)(CN2CCC(F)(F)CC2)C1` (stereo not drawn), the INHIBITION is on record as -5.452%. In the case of `Cn1ccc(NC(=O)Cc2cccc(F)c2)n1`, the INHIBITION is reported as -74.2%. `COCC1CN(CCc2ccc(OC)c(OC)c2)Cc2c1cnn2C` (stereo not drawn): the INHIBITION worked out at 53.9%. On to `CN1CCCC[C@@H]2[C@H]1[C@@H](c1ccccc1)CCN2C(=O)c1ccccn1`, for which the INHIBITION is listed as 20.8%. As for `CC(C)Cc1cc(CN2C[C@@H]3CC[C@H]2CN(Cc2cscn2)C3)n[nH]1`, the figure is 39.9%; as for `Cc1ccc(NC2CCN(C(=O)c3ccc(C)o3)CC2)nn1`, 51.65%; as for `O=C1CO[C@@H]2CN(C3CCOCC3)C[C@H]2N1Cc1cccc(F)c1`, 25.2%.

Regarding `O=C1CC2(CCN(C(=O)c3ccncc3)CC2)Oc2c(Cl)cc(Cl)cc21`, the INHIBITION turned out to be -29%. For the compound `O=C(NCCc1ccccc1)C1CCCN(c2ccc3nncn3n2)C1` (stereo not drawn), the INHIBITION is -23.5%. As for `CCSc1ccc(C(=O)N2CC[C@](O)(CC)[C@H](O)C2)s1`, the INHIBITION was 53.9%.

As for `COc1ccc(C)cc1CN1CCOC(Cn2nc(C)nc2C)C1` (stereo not drawn), the INHIBITION is -10.6%. In the case of `CN(Cc1noc(-c2ccccc2)n1)C(=O)CSc1nnc(N)s1`, the INHIBITION is 18.9%. Take `Oc1ccc(-c2c(-c3ccccc3)ncn2C2CCNC2)cc1` (stereo not drawn): the INHIBITION is recorded as 54.5%. In the case of `Cc1nc2ccc(C(=O)N3CCn4c(C)nnc4C3)cc2nc1C`, the INHIBITION is listed as 1.56%. On to `CCc1cc(N[C@@H](CC(C)C)C(N)=O)n2nc(C)c(C)c2n1`, for which the INHIBITION is listed as 47.7%. The same measure for `Cc1cnc(C)c(-c2cccc(-c3ccn(CCN4CCCC4)n3)c2)n1`: 55.6%. As for `O=C(CCNS(=O)(=O)c1ccc(Cl)cc1)NCc1ccoc1`, the figure is -11.6%; as for `CN1CCC(c2cccc(C(=O)N(C)C)n2)CC1`, 16.5%. In the case of `COc1cc2c(c(OC)c1OC)CCN(CCn1nc(C)cc1C)CC2`, the INHIBITION stood at 36.3%. Take `CCOCC1CN(Cc2ccc(F)cc2)Cc2nn(CC3CC3)cc21` (stereo not drawn): the INHIBITION is given as 5.96%. With `CN(CC1Cc2ccccc2CN1C)C(=O)CSc1nccn1C` (stereo not drawn), the INHIBITION is 40.9%. Consider `COc1ccc(OCCC(=O)N2CCCC2Cn2cccn2)cc1` (stereo not drawn), for which the INHIBITION came out at -10.1%. For the compound `Cc1c(C(=O)N2CCCSCC2)nnn1-c1ccccc1Cl`, the INHIBITION was 26%.

For `NCCC(=O)N1CCC2(CC1)CN(C(=O)c1ccc(Cl)cc1)CCO2`, the INHIBITION came to 16.8%.

In the case of `CN(C)S(=O)(=O)N1CCC2(COCc3cnc(NCC4CC4)nc32)C1` (stereo not drawn), the INHIBITION amounted to 62.8%. With `CCN(CC)S(=O)(=O)CC(=O)N1CCc2ccc(C)cc21`, the INHIBITION was determined as 57.5%. Turning to `CCN1CCCCC1C(=O)N1CCC(OC2CCCC2)CC1` (stereo not drawn), the INHIBITION is 10.2%. For `CC(C)NC(=O)Nc1ccc(CNCc2cccc(OC(F)F)c2)cc1`, the INHIBITION is listed as 38.6%. For `c1cc(CN2CCC(c3ccc4c(c3)OCO4)CC2)ccn1`, the INHIBITION is recorded as 12.515%. Consider `O=C(Cn1cccn1)NCC1CCN(Cc2cc3ccccc3[nH]2)C1` (stereo not drawn), for which the INHIBITION is recorded as 9.79%. On to `COc1ccnc(NC2CCN(CC(=O)N3CCCC3)CC2)n1`, for which the INHIBITION is 11.6%.

Consider `CC(C)C(C)(O)CNc1cccc(F)c1C#N` (stereo not drawn), for which the INHIBITION is on record as -23.8%. Regarding `O=C(c1cscn1)N1CCC2(CCN(Cc3cccs3)CC2)C1`, the INHIBITION is on record as -5.12%. For the compound `CCN1C(=O)[C@H]2CN(CC(C)C)C[C@H]2C12CCN(S(C)(=O)=O)CC2`, the INHIBITION is reported as 20.1%.

With `Cc1cc2ccccc2n1CCC(=O)N1CCCC2(CC1)CNC(=O)O2` (stereo not drawn), the INHIBITION is 65.7%. Turning to `CCc1nn(C)c2[nH]nc(NC(=O)c3cccnc3OC)c12`, the INHIBITION was determined as 43.1%.

As to `CCOc1ccc(NC(C)=O)cc1S(=O)(=O)Nc1nnc(C)s1`, the INHIBITION is 21.8%. The same measure for `O=C(CC(F)(F)F)N1CCc2onc(Cn3cccn3)c2C1`: 32.4%; for `Cc1ccc2nc(CN3CCN(C4CCCC4)C(=O)C3)cc(O)c2c1`: -0.529%; for `CNS(=O)(=O)CC(=O)N1CCC(c2cc3ccccc3[nH]2)CC1`: 18.6%. For `CN(c1ncc(C(=O)Nc2ccccc2)c(N)n1)C1CCCCC1`, the INHIBITION is 47.2%. As for `Cc1nn(C)c(C)c1C1COCCN1c1ncnc2c(C)cccc12` (stereo not drawn), the figure is 28.6%; as for `Cc1ccc(C(=O)N2CCC3(CC2)NC(=O)CC3c2ccccc2)cn1` (stereo not drawn), -16.2%. On to `N#Cc1ncn(CCS(=O)(=O)c2ccccc2)n1`, for which the INHIBITION is given as 65.4%. Consider `CCN(C)S(=O)(=O)N1CCC(C(O)c2ccc(F)cc2)CC1` (stereo not drawn), for which the INHIBITION was 51.1%. As for `Cc1noc(C)c1-c1nc(C2CCCN(C(=O)CCN)C2)ccc1CO` (stereo not drawn), the figure is -10.2%. The same measure for `Cc1cnn(CC2CCCN2CC(=O)Nc2cc(C)on2)c1` (stereo not drawn): -23.9%; for `O=S(=O)(N1CCOCC1)N1CCCCC1CCn1cccn1` (stereo not drawn): -84.5%. Regarding `CS(=O)(=O)NCC1CCCN(C(=O)COCc2ccccc2)C1` (stereo not drawn), the INHIBITION is given as 32.6%. The same measure for `O=C(Cc1ccsc1)N1CCC(c2ccncc2)CC1`: 45.2%; for `Cc1cn2c(n1)CCC(NC(=O)c1csc(C(C)C)n1)C2` (stereo not drawn): 19.5%. Take `Cc1occc1C(=O)N1CCCC2(CCN(c3ccccc3)C2=O)C1` (stereo not drawn): the INHIBITION was -54.5%. Take `O=C1CCCN1Cc1nnc2n1CCN(Cc1ccoc1)CC2`: the INHIBITION was 33.2%. Take `O=S(=O)(c1cn[nH]c1)N1CCCC1c1cc[nH]n1` (stereo not drawn): the INHIBITION is -12.9%. In the case of `Cn1nnc(NCc2ccc(OCc3ccc(Cl)cc3)cc2)n1`, the INHIBITION stood at -47.4%. Consider `Cc1cc(=O)n2nc(Oc3ccc(F)c(F)c3)sc2n1`, for which the INHIBITION is 42.5%. As for `Cc1cc(C)c2cc(CNCc3ccc(C)o3)c3nn(C)c(=O)n3c2c1`, the figure is 54.5%; as for `c1cnc(-c2nc(CN3CCn4c(nnc4C4CC4)C3)cs2)nc1`, -0.219%; as for `CC(C)c1noc(CS(=O)(=O)CC(=O)NCc2ccccc2)n1`, 10.6%.

Turning to `Cc1nn(CC(=O)NCCc2ccncc2)c(=O)n1Cc1ccccc1`, the INHIBITION turned out to be -45%.

With `O=C([C@H]1CC[C@@H]2[C@@H](CCN2Cc2ccsc2)O1)N1CCOCC1`, the INHIBITION was -45.5%. With `Fc1cccc(CNCC2OCCc3cn(CC4CCOCC4)nc32)c1` (stereo not drawn), the INHIBITION is given as 68.4%. For the compound `Cn1cc(CN2C[C@@H]3COC[C@]3(C(=O)NCCc3ccccc3)C2)cn1`, the INHIBITION is listed as 32.2%. With `Cc1cccc(C2(CNC(=O)C(C)S(C)(=O)=O)CCCC2)c1` (stereo not drawn), the INHIBITION is listed as 2.39%.
